Results from the supplement of paper PMC10105736.
Unmarked numbers belong to inactive results.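 How the source made its calls: active = MAPPIT score above the 99th percentile of random reference set scores in the same batch; inactive = at or below it.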

Assays:
Experiment in all cases: MAPPIT interaction score (arbitrary units); higher = stronger binary interaction signal, active = hit call of the paper
CG3651 = conditions: MAPPIT configuration: N-N; pair source set: RRS
CG42245 = conditions: MAPPIT configuration: N-N; pair source set: RRS
CG42512 = conditions: MAPPIT configuration: N-C; pair source set: RRS
Orco = conditions: MAPPIT configuration: N-C; pair source set: Lit-BM-16
CG42659 = conditions: MAPPIT configuration: N-C; pair source set: screen_4
Traf-like = conditions: MAPPIT configuration: N-N; pair source set: Lit-BS-16
CG42831 = conditions: pair source set: RRS
CG34345 = conditions: pair source set: RRS
CG34328 = conditions: MAPPIT configuration: N-C; pair source set: screen_3
CG3557 = conditions: MAPPIT configuration: N-N; pair source set: Curagen_low_conf
Mst84Db = conditions: MAPPIT configuration: N-N; pair source set: Curagen_low_conf
CG3565 = conditions: MAPPIT configuration: N-N; pair source set: DPIM
CG9588 = conditions: MAPPIT configuration: N-N; pair source set: Lit-BS-16
Prosalpha2 = conditions: MAPPIT configuration: N-N; pair source set: Lit-BM-16
Rpn1 = conditions: MAPPIT configuration: N-N; pair source set: Lit-BM-16
Rpt1 = conditions: MAPPIT configuration: N-C; pair source set: Lit-BM-16
Rpt6 = conditions: MAPPIT configuration: N-C; pair source set: Lit-BM-16
CG3473 = conditions: MAPPIT configuration: N-N; pair source set: screen_2
Ubc2 = conditions: MAPPIT configuration: N-N; pair source set: screen_2
CG3517 = conditions: MAPPIT configuration: N-N; pair source set: Finley_Y2H
CG3792 = conditions: MAPPIT configuration: N-C; pair source set: screen_4
Dpm3 = conditions: MAPPIT configuration: N-C; pair source set: screen_3
CG3457 = conditions: MAPPIT configuration: N-N; pair source set: Finley_Y2H
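Further: HEK293T cells with Epo stimulation, STAT-responsive firefly luciferase reporter, fold induction versus unstimulated cells divided by the larger fold induction of two negative controls lacking either bait or prey.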

B1: mex1 (protein)
chain: MCNALCECLKCPGKVVCCCCSCACKMLLSIVFSALLMVVVIGLIVYFTVFYHKDKNTDEVQKQVAQLTPIVKRSIRDYFNKEY
For B1, the MAPPIT interaction score (CG3651) was 0.00975.

B2: Dhfr (protein)
chain: MLRFNLIVAVCENFGIGIRGDLPWRIKSELKYFSRTTKRTSDPTKQNAVVMGRKTYFGVPESKRPLPDRLNIVLSTTLQESDLPKGVLLCPNLETAMKILEEQNEVENIWIVGGSGVYEEAMASPRCHRLYITKIMQKFDCDTFFPAIPDSFREVAPDSDMPLGVQEENGIKFEYKILEKHS
Binder B2 has an MAPPIT interaction score (CG42245) of 0.497.

B3: Orco (protein)
chain: MTTSMQPSKYTGLVADLMPNIRAMKYSGLFMHNFTGGSAFMKKVYSSVHLVFLLMQFTFILVNMALNAEEVNELSGNTITTLFFTHCITKFIYLAVNQKNFYRTLNIWNQVNTHPLFAESDARYHSIALAKMRKLFFLVMLTTVASATAWTTITFFGDSVKMVVDHETNSSIPVEIPRLPIKSFYPWNASHGMFYMISFAFQIYYVLFSMIHSNLCDVMFCSWLIFACEQLQHLKGIMKPLMELSASLDTYRPNSAALFRSLSANSKSELIHNEEKDPGTDMDMSGIYSSKADWGAQFRAPSTLQSFGGNGGGGNGLVNGANPNGLTKKQEMMVRSAIKYWVERHKHVVRLVAAIGDTYGAALLLHMLTSTIKLTLLAYQATKINGVNVYAFTVVGYLGYALAQVFHFCIFGNRLIEESSSVMEAAYSCHWYDGSEEAKTFVQIVCQQCQKAMSISGAKFFTVSLDLFASVLGAVVTYFMVLVQLK
Binder B3 has an MAPPIT interaction score (CG42512) of 0.963 and an MAPPIT interaction score (Orco) of -0.077.

B4: esg (protein)
chain: MHTVEDMLVEKNYSKCPLKKRPVNYQFEAPQNHSNTPNEPQDLCVKKMEILEENPSEELINVSDCCEDEGVDVDHTDDEHIEEEDEDVDVDVDSDPNQTQAAALAAAAAVAAAAAASVVVPTPTYPKYPWNNFHMSPYTAEFYRTINQQGHQILPLRGDLIAPSSPSDSLGSLSPPPHHYLHGRASSVSPPMRSEIIHRPIGVRQHRFLPYPQMPGYPSLGGYTHTHHHHAPISPAYSENSYYSMRSMTPESSCSSSLPEDLSLKHKNLNLNLNTSQPGEQAAAKTGDMSPETMPNASAKKDKNQPPRYQCPDCQKSYSTFSGLTKHQQFHCPAAEGNQVKKSFSCKDCDKTYVSLGALKMHIRTHTLPCKCNLCGKAFSRPWLLQGHIRTHTGEKPFSCQHCHRAFADRSNLRAHLQTHSDIKKYSCTSCSKTFSRMSLLTKHSEGGCPGGSAGSSSSSELNYAGYAEP
B4 showed an MAPPIT interaction score (CG42659) of 0.721 and an MAPPIT interaction score (Traf-like) of 0.713.

B5: dan (protein)
chain: MNIRMGTKGKRPLRSLTPRDKIHAIQRIHDGESKASVARDIGVPESTLRGWCKNEDKLRFMSRQSATDNLCADALGDKMDGGGGGGGGAGGGGLLGPPEKRQRLDGALPLNFSNKLKFDELAFKRSPLNGLDYSTNKNLADLGYNGLPVDYAAFNGGVKAKVFGADINRPAADPSLNAISPLSSLTHLSGLTGISQSPLAISFNELTTNLNLLAQLNPGLAAMSGLNSFPAGAGNLRTPKPSGQTPLQVQSPRSDSGDRSAQGLSVKNWAKQKPGEGQGSLNLSIKNEGKGGDIKSPSPSIAPSQMGGPMTLSNLAEDPLLYWLKSQQTMLGLNPLYPPTIPMGVTSPPIRSSTPQHMSQLAQTPPIPSAPLTPSSTPSGSLDEKNAAWYNWCKAFGASLHTLNPNAATLAALQANQLQQQVATTAAEGGSMGDPSNILYSHLTKETETPSVRSLSSNEQNPEADEATETDLDGEVEPEASGKPEDLSAAGKVMTPSQSPIAHSSGSRSPEPKAKTKTPETTNSTSECKKILDNMLFKMGGMEATGPLMPEQGSSESEGSFQDTSNPHTNNNDVSASNNNNNNNSNKTDEEEKAKYLDCTADEDIEAIRHGEKFLQWLENCSNPRVTAVQLMQLRFLIAAIKSGNETPMIEKSALPEDSEEHAAEEEGSGRGKSRRRK
With B5 the MAPPIT interaction score (CG42831; MAPPIT configuration: N-C) was 0.788 and the MAPPIT interaction score (CG42831; MAPPIT configuration: N-N) was 0.273.

B6: MCU (protein)
chain: MSRNRAAMVSAFRLFLRPATTTTHRSLALRLAPGTTFALHLRPCHELQQHRSFASTAEDGETDKHKKPTTGEDIYVEYVNGMPHMTVRLPSRNELCQFALKPISHNVGDLLAMLRAEDRGIDRAAVINKHGVRIASSCTIESLLDDSFSIQINNRTLDVNPPKRDKVTLESMDKVGDVRKVIAQLYEAFNVGEYQLEKSNQLAKELETLRYELEPLEEKKLELSKKAARRTNFMTWMGLGLMSVQFGILARLTWWEYSWDIMEPVTYFVTYGTTMAMYAYYCVTKREYMMEDVKNREFSLSLYRNAKKVQFDVEHYNELKRKSAELEYNLRRINDPLNMQLPSHLVRTQENTPPTLTEEKAERKYT
Work on B6 yielded an MAPPIT interaction score (CG34345; MAPPIT configuration: N-C) of 0.433 and an MAPPIT interaction score (CG34345; MAPPIT configuration: N-N) of 0.157.

B7: betaTub85D (protein)
chain: MREIVHIQAGQCGNQIGGKFWEVISDEHCIDATGTYYGDSDLQLERINVYYNEATGAKYVPRAILVDLEPGTMDSVRSGAFGQIFRPDNFVFGQSGAGNNWAKGHYTEGAELVDSVLDVVRKESEGCDCLQGFQLTHSLGGGTGSGMGTLLISKIREEYPDRIMNTFSVVPSPKVSDTVVEPYNATLSVHQLVENTDETYCIDNEALYDICFRTLKLTTPTYGDLNHLVSATMSGVTTCLRFPGQLNADLRKLAVNMVPFPRLHFFMPGFAPLTSRGSQQYRALTVPELTQQMFDAKNMMAACDPRHGRYLTVAAIFRGRMSMKEVDEQMLNIQNKNSSFFVEWIPNNCKTAVCDIPPRGLKMSATFIGNSTAIQELFKRVSEQFTAMFRRKAFLHWYTGEGMDEMEFTEAESNMNDLVSEYQQYQEATADEEGEFDEDEEGGGDE
With B7 the MAPPIT interaction score (CG34328) was 4.11 (active).

B8: tos (protein)
chain: MGITGLIPFVGKASSQLHLKDIRGSTVAVDTYCWLHKGVFGCAEKLARGEDTDVYIQYCLKYVNMLLSYDIKPILVFDGQHLPAKALTEKRRRDSRKQSKERAAELLRLGRIEEARSHMRRCVDVTHDMALRLIRECRSRNVDCIVAPYEADAQMAWLNRADVAQYIITEDSDLTLFGAKNIIFKLDLNGSGLLVEAEKLHLAMGCTEEKYHFDKFRRMCILSGCDYLDSLPGIGLAKACKFILKTEQEDMRIALKKIPSYLNMRNLEVDDDYIENFMKAEATFRHMFIYNPLERRMQRLCALEDYETDERYCSNAGTLLEDSEQALHLALGNLNPFSMKRLDSWTPEKAWPTPKNVKRSKHKSIWQTNFQSENTHTPKKENPCALFFKKVDFVGKTLNEEIEANQRLEQAKQTEAELFNMYSFKAKRRRSPSREDSVDQERTPPPSPVHKSRHNPFAKERTGEEANQRSPVVCENASLLRLLSPKKASPLDGEAGVKKVDSLKRSIFAKEQVQIRSRFFATQDEQTRLQREHLRDTENDDMDEQKLSSHSGHKKLRLVCKDIPGKNPIRQRCSSQISDGETDTDTTASSLLESQDKGVPSPLESQEDLNNSQPQIPTEGNTNSTTIRIKSLDLLLENSPEPTQESDRNNNDAIILLSDDSCSSDQRASSTSSSSQQRQNFLPTSKRRVGLSKPSTAKKGTPKSRTNGKLGAVSQNQTKLSMFGFQTKPVLK
B8 showed an MAPPIT interaction score (CG3557) of 0.0573 and an MAPPIT interaction score (Mst84Db) of -0.0214.

B9: Rpt2 (protein)
chain: MGQNQSAQGGAGEKKDDKDKKKKYEPPIPTRVGKKKRRAKGPDAAMKLPQVTPHTRCRLKLLKLERIKDYLMMEDEFIRNQERLKPQDEKNEEERSKVDDLRGTPMSVGNLEEIIDDNHAIVSTSVGSEHYVSILSFVDKDQLEPGCSVLLNHKVHAVVGVLSDDTDPMVTVMKLEKAPQETYADIGGLDTQIQEIKESVELPLTHPEYYEEMGIKPPKGVILYGPPGTGKTLLAKAVANQTSATFLRVVGSELIQKYLGDGPKLVRELFRVAEEHAPSIVFIDEIDAVGTKRYDSNSGGEREIQRTMLELLNQLDGFDSRGDVKVIMATNRIETLDPALIRPGRIDRKIEFPLPDEKTKRRIFTIHTSRMTLAEDVNLSELIMAKDDLSGADIKAICTEAGLMALRERRMKVTNEDFKKSKESVLYRKKEGTPEGLYL
For B9, the MAPPIT interaction score (CG3565) was 2.71 (active), the MAPPIT interaction score (CG9588) was 0.822 and the MAPPIT interaction score (Prosalpha2) was 2.86 (active). The MAPPIT interaction score (Rpn1) was 6.22 (active), the MAPPIT interaction score (Rpt1) was 1.56 and the MAPPIT interaction score (Rpt6) was 0.824.

B10: Iru (protein)
chain: MAEAMVVEDRPAEAKRFFCHMCNVEINIPNSDFTCPLCANGFVEELPANAPEMDSSTAGASGSARSGSSGSGSSGSHDTLSRGSSSSGSQVNVESLRNDIVSLLNMRNVPNLEITIEPNRRHSNVLHLGGFGGPSGSDSARGLTAGGRVRPANLDRLDNVLFDFLQSLPLAGATAEIVTGPGGGGVGGGGNSHMFFMGNPGDYAWGREGLDTIVTQMLNQMETSGPPPLSAQRINEIPNVQINAEEVNRKIQCSICWDDFKIDETVRKLPCSHLYHENCIVPWLNLHSTCPICRKSLADDGNDADDEFVMLDAFGPEMAADGSNSERRSASTATGTDNPSPANNPSQAAAEGGRTRPDANPAQAARNNIFTFDDDNMFLD
In the case of B10, the MAPPIT interaction score (CG3473) is reported as 0.831 and the MAPPIT interaction score (Ubc2) is reported as 0.234.

B11: MED4 (protein)
chain: MSFHLSTKERLLLLIDDIEMIAKELIEQAHQKISSTELVDLLDLLVAKDEEFRKMLELAEEQAKVEEAMDQLRAKVEVHDREIQKLQKSLKDAELILSTAIFQARQKLASINQANKRPVSSEELIKYAHRISSANAVSAPLTWCIGDLRRPYPTDIEMRNGLLGKSEQNINGGTVTHQNSGMPSEQQRTLSGSAGSGSGSGAGGEVPNAFQNQFNWNLGELHMTMGASGNTVALETRAQDDVEVMSTDSSSSSSSDSQ
Binder B11 has an MAPPIT interaction score (CG3517) of 1.9.

B12: Syngr (protein)
chain: MDMLNQILSINNGGAYGGGKAGGAFDPLTFAMKPQVVIRALCWLFSVVVFGCISSEGWTEKDGKEYCLYNGDGMACKYGNMVGVFGFLASMGFMGGEFLFERMSSVKSRKRYVMADMGFSALWTFMYFVAFLYLWSQWSSSAPPPLGIGAGSMKTAIWFCLFSIVSWALCALMAYKRFLIGAGDEFTSAFETDPANVVHQQAYGYSMDNDNDQYSASPFGQPQQGGMEQQQSGMEYQQPTY
In the case of B12, the MAPPIT interaction score (CG3792) is reported as -0.645 and the MAPPIT interaction score (Dpm3) is reported as -1.36.

B13: Cog6 (protein)
chain: MSSTQEKPEELDRIQKRVNKILEARLESDKDTLDALSGLSTFFTENTLQNRRNLRSQIEHRSVGINENFLKAFRQVKLSLDAVCEDLDTMATSVETMKSDLETSKALTKDLIKQTNTMQRERDRLEVHKQIAQAFLARFQLSGAEHQLLYGAAKDAPIVADFFRVLDRVQSIHADCRLLMQCGYQTAAIDIMEEMTLHQEGALERLYRWTQNHCRSLENNEIGPLIVEAMSRLQDRPVLFKYVIDEYAIARRAVLVRQFIEALTEGGPGGNPKPIELHAHDPKRYIGDMFAWLHQSIPTEKENLSLLFKKCDKQDISDQLQNALGYIADGVCHPLKVRVETILQAEKDTIVLFTISNLLRFYQQIMRQVVQGGSLEECLVELQKSSEQIYLGALAAQVRSVLQRPSGGSGLALEPPQRDLVPPPSVARLLNMLKEILSVATMVDGRQADITKIVSCVIDPLLQSVQESAAHLPTVDMGVYLLNCLHHMQSSLAVYEYMDERVERLQAQSDAQLDTLTSEQASSLVANLNLGPIYAILQSNQSKIETNLLKIFMSKMDAFLELPDVLLLPQVQLIMSSSHRAAVQKRSFNVIVAIYKQIYERVHDPANGFEQPEQLLHRTPEQVAHILTST
With B13 the MAPPIT interaction score (CG3457) was 0.308.
